Screening results deposited in PubChem BioAssay by several laboratories.
Bfl-1 A1 inh = caspase 3/7 activation in MEF A1-2A-BIM cells, primary screen, A1 inhibitor project, cell-based, luminescence, HTS; AID 2462, 2010; Caspase-Glo 3/7 luminescence, 3 h; percent of clofoctol response, vehicle zero; caspase activation, % (no concentration beside the values); 330,000 compounds, 0.066% hits;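 active = over half of replicate activation scores above 10%, or exactly half above 10 with the replicate mean above 10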
B2AR ag = beta2AR agonists driving receptor internalization, primary screen, cell-based, FAP fluorogen, flow cytometry; Beta-2 adrenergic receptor (Homo sapiens), P07550; Am2.2-beta2AR cells; response, % (concentration not given with the values); 340,000 compounds, 0.43% hits; AID 504454, 2011;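 active = response above a set limit, near 3 SD of response in nonfluorescent compounds, cut at about 42% in these data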
Target sequence (P07550 whole entry, looked up): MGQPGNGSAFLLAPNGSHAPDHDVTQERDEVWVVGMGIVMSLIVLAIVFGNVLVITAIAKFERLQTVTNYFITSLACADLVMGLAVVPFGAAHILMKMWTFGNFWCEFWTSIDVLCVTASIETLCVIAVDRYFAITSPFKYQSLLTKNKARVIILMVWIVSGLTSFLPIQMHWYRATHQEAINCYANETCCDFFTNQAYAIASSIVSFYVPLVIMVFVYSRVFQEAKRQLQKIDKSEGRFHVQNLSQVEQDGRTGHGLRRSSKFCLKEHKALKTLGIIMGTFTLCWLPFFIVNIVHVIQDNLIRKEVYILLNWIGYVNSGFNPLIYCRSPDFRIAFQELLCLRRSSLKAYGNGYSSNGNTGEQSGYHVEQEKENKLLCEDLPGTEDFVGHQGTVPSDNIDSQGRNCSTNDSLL
dFosB activator = activators of delta FosB homodimer, primary screen, biochemical, fluorescence polarization, TAMRA-CDK5 oligo, single point | purified delta FosB; percent of positive-control signal above neutral wells | 340,000 compounds, 0.99% hits | AID 493131, 2011 | activation, % at 25 µM | Protein FosB (Mus musculus), P13346;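 active = mean activation above about 17%, with every replicate also reaching it, limit read from the data, passing the limit was not always enough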
DYRK1A inh = rat Dyrk1A kinase inhibitors, primary screen, biochemical, single point, plate reader. Dual specificity tyrosine-phosphorylation-regulated kinase 1A (Rattus norvegicus), Q63470. ADP-Glo luminescence, NFATc1 peptide. inhibition, % at 12.5 µM. 310,000 compounds, 0.43% hits. AID 504441, 2011; in the data active = inhibition above about 50%;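 note: plate controls were vehicle with enzyme for no effect and no enzyme for full effect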
ADP-Glo artifact = ADP-Glo luciferase interference without Dyrk1A, dose response, artefact control for Dyrk1A inhibitor project, biochemical, luminescence, cherry-pick, set 02. shares compounds with DYRK1A inh. ADP-Glo luciferase artifact assay, no Dyrk1A. AC50, µM (top dose mostly 12 µM), inactives show top-dose activity change, negative = inhibition. 1,300 tested, under 10 active. AID 588348, 2011;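 active = fitted half-maximal dose AC50 no more than ten times the top valid tested dose, with luminescence dropping as dose rises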
B2AR ag CP1 = beta2AR agonists via receptor internalization, confirmation, cell-based, FAP fluorogen, flow cytometry, single point, cherry pick 1 | percent response (surface receptor), % at 10 µM | 1,100 compounds, 25% hits | Am2.2-beta2AR cells, FAP surface receptor; stronger effect = lower value | shares compounds with B2AR ag;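 active = surface receptor percent response at or below 58%, roughly 3 SD from nonfluorescent compounds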
FAP fluor counter = flagged in Am2.2 fluorescence counterscreen for beta-2AR agonists; 1,100 tested, under 10 active; Am2.2 cells, FAP fluorogen flow cytometry; stronger effect = lower value; calls only at 10 µM; shares compounds with B2AR ag;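 active = percent response below a set limit in fluorescence channel 1 and below 50% in channel 8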
* marks the source's active call; other numbers are inactive results; i = inactive; u = inconclusive; x = no result shown. This is a sample that favours compounds with a hit; in the whole collection about 1.6% have one here.

SMILES	Bfl-1 A1 inh	B2AR ag	dFosB activator	DYRK1A inh	B2AR ag CP1	FAP fluor counter	others
COc1ccc([C@H]2/C=C\CN(C(=O)c3ccc(C)cc3)[C@@H](C)C(=O)N2Cc2ccc(F)cc2)cc1	-0.5	14.7	-5.1	6.7	105.9	i
CCOC(=O)c1ccc(Nc2nc(=O)c3cccnc3s2)cc1	-2.1	-6.0	-6.6	3.8	x	x
Cc1ccc(OCC(=O)Nc2ccc3c(c2)nc(CCN2CCN(C)CC2)n3C)cc1	0.4	1.0	0.5	5.6	94.5	i
COc1cccc(NC(=O)Nc2ccc3c(c2)N(C)C(=O)CS3)c1	-1.5	22.9	-4.9	50.2*	x	x	ADP-Glo artifact=8.2%
COc1ccc(-c2nc(CS(=O)CC(=O)N3CCN(C)CC3)c(C)o2)cc1 (stereo not drawn)	0.6	1.5	-4.2	x	x	x
O=C(Nc1ccccc1C(=O)O)c1cccc(N2C(=O)c3ccccc3C2=O)c1	0.4	-10.2	-3.5	-2.7	78.7	i
COc1ccc(OC)c(Nc2nc(-c3cccs3)cs2)c1	-0.7	1.7	-3.7	2.2	x	x
O=c1c(-c2ccc(O)cc2)coc2cc(O)ccc12	-2.6	-2.4	-5.9	31.0	x	x
Oc1ccc(-c2nccc(-c3cccs3)n2)cc1	-0.2	-23.6	-16.8	61.2*	x	x	ADP-Glo artifact=4.7%
Cc1ccc(NC(=O)CN(C)CC(=O)N(CC(C)C)c2c(N)n(CC(C)C)c(=O)[nH]c2=O)c(C)c1	-1.0	-4.3	-6.0	-1.1	x	x
N#Cc1c(N2CCCC2)nc(N)c2c(N)nc(N3CCCC3)cc12	1.3	45.6*	4.2	67.2*	82.9	i	ADP-Glo artifact=9.4%
CCOC(=O)N1CCN(S(=O)(=O)N2CCCC(C(=O)NCCCN3CCCCC3)C2)CC1 (stereo not drawn)	0.0	-6.0	2.4	-4.2	x	x
CC(C)C[C@@H](CN1CCC[C@@H]1CN1C(=O)C(=O)NC[C@@H]1Cc1ccccc1)N1C[C@H](Cc2ccc(O)cc2)N(CC2CCCCC2)C(=O)C1=O	x	2.3	-23.0	x	x	x
CS(=O)(=O)c1ccc2c(c1)sc1nc(=O)c(/C=C3/C=CC(=O)C(O)=C3)c(N)n12	-4.7	-38.7	-16.4	55.0*	x	x	ADP-Glo artifact=9.9%
COC(=O)CSc1nc(N)c(C#N)c(CC(C)C)c1C#N	0.8	27.5	2.8	4.2	x	x
COc1cccc(-c2ccc(NC(=O)C3CCCN(Cc4cnn(C(C)C)c4)C3)cc2)c1 (stereo not drawn)	0.1	23.4	15.7	10.1	84.5	i
N#Cc1ccsc1NC(=O)CN1C(=O)NC2(CCCCC2)C1=O	1.1	2.7	0.7	-3.9	x	x
O=c1cc(-c2ccccc2Cl)oc2c([N+](=O)[O-])c(O)cc(O)c12	-0.9	1.2	-6.5	82.8*	x	x	ADP-Glo artifact=11.6%
NC(=O)c1ccc(NC(=O)Cn2c(=O)n(-c3ccccc3)c(=O)c3oc4ccccc4c32)cc1	-0.8	-5.3	2.8	-4.8	x	x
O=C(N=C1SC2CS(=O)(=O)CC2N1c1ccc(OC(F)(F)F)cc1)C1CC1 (stereo not drawn)	0.3	0.0	-10.2	-4.4	x	x
CSC1=NSC2=NC(=O)/C(=C/c3coc4ccc(O)cc4c3=O)C(=N)N12	-1.3	-399.5	-28.4	86.9*	x	x	ADP-Glo artifact=11.9%
COc1ccc(Cl)cc1NC(=O)COC(=O)CCNS(=O)(=O)c1cccs1	x	7.7	-2.0	0.9	x	x
CC(C)Nc1nc(Cl)nc(N(C#N)CN2C(=O)c3ccccc3S2(=O)=O)n1	0.4	10.5	-2.7	13.1	x	x
COc1cc(C2C(=O)c3ccccc3C2=O)ccc1O	-3.9	3.6	-6.2	69.3*	x	x	ADP-Glo artifact=8.9%
Cc1ccc(S(=O)(=O)Nc2ccc(O)c3cccnc23)cc1	0.5	9.2	-9.8	8.6	104.4	i
SMILES	Bfl-1 A1 inh	B2AR ag	dFosB activator	DYRK1A inh	B2AR ag CP1	FAP fluor counter	others
CCCNC(=O)CSc1nc2ccccc2c(=O)n1CCC	0.4	-5.1	-4.5	-2.9	x	x
O=C(c1ccc2c(c1)OCCCO2)N1CCCCC1	0.4	-1.1	2.4	59.2*	x	x	ADP-Glo artifact=6.6%
C[C@@H]1CC[C@H](Cc2ccc(-n3cccc3)cc2)N1C(=O)OC(C)(C)C	x	x	x	x	96.5	i
CC(C)Cn1c(CCNC(=O)c2ccco2)nc2ccccc21	0.4	-22.3	-12.6	-4.6	x	x
CCn1cc(C(=O)N2CCCC(CO)(Cc3ccccc3C)C2)cn1 (stereo not drawn)	-0.8	3.7	-1.1	-7.1	x	x
Cc1nc(NC(=O)c2ccc(-c3cc4ccccc4oc3=O)cc2)ccc1Br	0.5	18.6	3.6	1.4	x	x
COc1ccc(NC(=O)c2cccc(N3C(=O)c4cccc([N+](=O)[O-])c4C3=O)c2)cc1	1.1	-3.7	5.5	0.4	91.0	i
NC1=NC(=O)/C(=C\c2ccc(O)c([N+](=O)[O-])c2)S1	-0.1	4.0	2.6	79.2*	x	x	ADP-Glo artifact=9.0%
Cc1nc(NC(=O)CSc2nnc(-c3ccccc3)c(-c3ccccc3)n2)c(Cl)cc1Cl	-0.5	47.6*	-3.4	4.5	73.3	i
CC1=C(C(=O)OCc2ccc3c(c2)OCO3)C(c2ccccc2)NC(=O)N1 (stereo not drawn)	-0.8	-5.5	-4.4	77.5*	x	x	ADP-Glo artifact=7.5%
Cc1ccccc1C(=O)N1CCC(C(=O)N2CCN(c3ncccn3)CC2)CC1	-0.2	-2.3	-4.0	-6.6	x	x
Cc1cccc(COc2ccc(/C=N/NC(=O)c3nnn(-c4nonc4N)c3C)cc2)c1	1.0	-3.4	u	-7.8	x	x
CCOC(=O)c1ccccc1OC(=O)CS(=O)c1ccccc1[N+](=O)[O-] (stereo not drawn)	0.2	1.0	-1.8	3.5	x	x
COc1ccc([C@H]2/C=C\CN(Cc3ccc(N(C)C)cc3)[C@@H](C)C(=O)N2Cc2ccc(F)cc2)cc1	0.8	113.2*	-7.0	-5.3	28.9*	i
O=C(Nc1ccc(-c2cccc(F)c2)cc1)C1CCCN(Cc2ccccn2)C1 (stereo not drawn)	0.5	0.2	-7.9	11.1	110.4	i
Cc1ccc(-c2nnc(SCc3nc4ccccc4[nH]3)n2Cc2ccco2)cc1	-0.6	-32.1	-5.2	-4.4	106.3	i
COc1cccc(NC(=O)CN2C(=O)COc3ccc(S(=O)(=O)N4CCCCCC4)cc32)c1	1.8	9.0	-17.5	-2.0	x	x
COc1cc(/C=C(\C#N)c2nc3ccc(C)cc3[nH]2)c([N+](=O)[O-])cc1OC	0.0	14.8	-1.6	-3.2	x	x
CCOc1ccc(C(=O)NCC(=O)OCC(=O)Nc2nnc(-c3ccccc3)o2)cc1	-1.9	-2.3	-9.4	8.7	x	x
COc1ncnc2c1oc1nc(C)c3c(c12)CC(C)(C)OC3	-0.1	8.6	x	x	78.8	i
